From PubChem BioAssay AID1159580 (chemical genetic matrix, 2015)
In all, about 5,500 compounds went through this assay and about 2,000 (36%) were called active. Inconclusive results (about 18%) are left out. Cut-off read from the data, not from the text of the source: active = normalized growth mostly below about 0.91 (no sharp cut-off); inconclusive = no clear call, values can overlap the other calls; inactive = mostly above about 0.92. Some of the results follow.

Assay: chemical genetic growth profiling, strain panel (AID 1159580);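 note: tested at 20 µM; growth read once vehicle control cultures reached saturation at 30 °C; 1 = growth at the plate median or of vehicle wells; lower values mean less growth of the strain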
Details: S. cerevisiae deletion strains, growth OD
[1] = locus YAL013W, strain DEP1, active compounds read low
[2] = locus YAL040C, strain CLN3, active compounds read low
[3] = locus YCL061C, strain MRC1 (second series), active compounds read low
[4] = locus YDR150W, strain NUM1, active compounds read low
[5] = locus YDR363W, strain ESC2, active compounds read low
[6] = locus YER002W, strain NOP16, active compounds read low
[7] = locus YHR030C, strain SLT2, active compounds read low
[8] = locus YHR079C, strain IRE1, active compounds read low
[9] = locus YJL095W, strain BCK1, active compounds read low
[10] = locus YJR066W, strain TOR1, active compounds read low
[11] = locus YJR075W, strain HOC1, active compounds read low
[12] = locus YLR113W, strain HOG1, active compounds read low
[13] = locus YMR263W, strain SAP30, active compounds read low
[14] = locus YNL175C, strain NOP13, active compounds read low
[15] = locus YNL183C, strain NPR1, active compounds read low
[16] = locus YNL197C, strain WHI3, active compounds read low
[17] = locus YNL224C, strain SQS1, active compounds read low
[18] = locus YOR083W, strain WHI5 (second series), active compounds read low
[19] = locus YOR231W, strain MKK1, active compounds read low
[20] = locus YPL256C, strain CLN2, active compounds read low
[21] = locus YGR229C, strain SMI1, active compounds read low

Measured: normalized growth

Nc1nc2ccc(OC(F)(F)F)cc2s1
active: locus YMR307W, strain GAS1, active compounds read low 0.856 | locus YPL055C, strain LGE1, active compounds read low 0.829
inactive: [1] 0.937 | [2] 0.985 | [3] 0.979 | [4] 0.954 | [5] 0.943 | [6] 0.979 | [7] 1.02 | [8] 1.02 | [9] 0.961 | [10] 0.956 | [11] 0.918 | [12] 0.94 | [13] 0.988 | [14] 0.975 | [15] 0.944 | [16] 0.988 | [17] 0.979 | [18] 0.938 | [19] 0.999 | [20] 1.02

O=C(O)c1nn(Cc2ccc(Cl)cc2Cl)c2ccccc12
inactive: [1] 1 | [2] 1.05 | [3] 0.99 | [4] 1.02 | [5] 0.972 | [6] 0.956 | [21] 1.03 | [11] 1.02 | [13] 1 | locus YNL128W, strain TEP1, active compounds read low 0.969 | locus YNL153C, strain GIM3, active compounds read low 1.02 | [14] 0.935 | [16] 0.964 | [17] 0.996 | locus YNL322C, strain KRE1, active compounds read low 0.998 | [18] 0.994

OCc1ccc(-c2nn(Cc3ccccc3)c3ccccc23)o1
inactive: [1] 0.925 | [2] 1.06 | [3] 1 | [4] 1.02 | [5] 1.01 | [6] 0.988 | locus YGR078C, strain PAC10, active compounds read low 0.986 | [13] 0.991 | [14] 0.977 | [16] 0.972 | [17] 0.981 | [18] 0.95 | locus YPL241C, strain CIN2, active compounds read low 1.02
active: [21] 0.841

CN(C)CCCOc1nn(Cc2ccccc2)c2ccccc12
inactive: [7] 0.972 | [8] 0.968 | [9] 0.979 | [10] 0.954 | [12] 0.956 | [15] 0.922 | [19] 0.967 | [20] 0.991
